Rows were chosen to be rich in hits. Some 2.4% of all compounds tested hit in one or more screens of this group.
m5-HT2A agonist = mouse HTR2A agonism via beta-arrestin recruitment | P35363 | AID 624169 | hit rate 0.66% among 360,000 | CHO-K1 mHTR2A beta-arrestin complementation, luminescence; percent of 30 µM serotonin response | activation, % at 7.6 µM;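 active = activation above a run cutoff, the mean activation of all tested compounds plus 3 SD, cut at about 14% in these data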;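 also: 0% = plate median of compound wells and 100% = 30 µM serotonin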
ABHD5 PLIN5 PPI = ABHD5-PLIN5 protein interaction inhibition | Split G. princeps luciferase complementation, luminescence, 4 h | hit rate 0.78% among 360,000 | inhibition, % at 4 µM;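 active = inhibition above the mean inhibition across every tested compound plus 3 SD, cut at about 22% in these data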;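 also: 0% = DMSO only wells and the 100% control is not disclosed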
CRFBP-R2 block = CRF-BP/CRF-R2 complex antagonism | HEK293 CRF-R2/CRF-BP, CRF-induced calcium fluorescence | inhibition, % at 11.8 µM | hit rate 0.59% among 350,000;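 active = inhibition of the ligand-induced calcium signal above about 50% at the single tested concentration, limit read from the data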
TLR4-MyD88 BLA = inhibitors of human TLR4-MyD88 binding. AID 861. HeLa CL3-4 TLR4/MyD88 BLA complementation, FRET ratio. O00206+Q99836. hit rate 0.18% among 200,000. inhibition, % at 8.4 µM; in the data active = inhibition above about 25%;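 also: 0% = vehicle and 100% = reference inhibitor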
NOD2 RIPK2 PPI = NOD2-RIPK2 protein interaction inhibition; CHO BLA complementation NOD2-RIPK2, CCF4 ratio; inhibition, % at 4.98 µM; hit rate 0.38% among 360,000; in the data active = inhibition above about 21%;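 also: 0% = vehicle only and 100% = reference blocker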
TLR9-MyD88 inh = inhibitors of human TLR9-MyD88 binding. CHO BLA complementation TLR9-MyD88, CCF4 FRET ratio. inhibition, % at 4.98 µM. hit rate 0.21% among 340,000. AID 504734;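 active = inhibition above the mean over all tested compounds plus 3 SD, cut at about 21% in these data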;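 also: 0% = DMSO only wells and 100% = clavulanate BLA inhibitor control wells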
MOR ag counter = counter-screen for mouse HTR2A agonists: human mu opioid receptor agonists; hit rate 5.3% among 2,300; AID 624380; shares compounds with m5-HT2A agonist; U2OS OPRM1 beta-arrestin PathHunter, luminescence; DMSO 0%, DAMGO 9.3 µM 100%; activation, % at 9.3 µM;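 active = mean activation above the mean of DMSO-only wells plus 3 SD, cut at about 0.5% in these data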
Target sequence (P35372 whole entry, looked up): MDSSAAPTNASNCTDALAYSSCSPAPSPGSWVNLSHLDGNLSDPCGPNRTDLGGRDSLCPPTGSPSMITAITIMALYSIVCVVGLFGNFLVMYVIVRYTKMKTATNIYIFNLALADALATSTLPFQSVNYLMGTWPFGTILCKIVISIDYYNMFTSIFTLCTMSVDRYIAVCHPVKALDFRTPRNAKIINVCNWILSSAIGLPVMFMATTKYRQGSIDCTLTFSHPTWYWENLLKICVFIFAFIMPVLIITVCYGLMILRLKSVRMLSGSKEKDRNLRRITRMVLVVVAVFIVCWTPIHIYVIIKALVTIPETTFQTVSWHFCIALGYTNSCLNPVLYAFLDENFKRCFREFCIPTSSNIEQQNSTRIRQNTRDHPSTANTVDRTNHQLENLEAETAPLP
m5-HT2A ag conf = confirmation of mouse HTR2A serotonin receptor agonists | shares compounds with m5-HT2A agonist | CHO-K1 PathHunter beta-arrestin recruitment, luminescence; DMSO 0%, 30 µM serotonin 100% | activation, % at 7.6 µM | hit rate 19% among 2,300 | AID 624381;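 active = mean activation across triplicates above the hit threshold derived in the original primary screen, cut at about 15% in these data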
The depositor's hits bear a star; nt = not tested or not shown.

SMILES | m5-HT2A agonist | ABHD5 PLIN5 PPI | CRFBP-R2 block | TLR4-MyD88 BLA | NOD2 RIPK2 PPI | TLR9-MyD88 inh | MOR ag counter | m5-HT2A ag conf
CC1=CC=CN2CC(O)CN=C12 (stereo not given) | 28.4* | 2.4 | 11.5 | -7.6 | 1.8 | -12.4 | -0.9 | -2.7
COc1ccccc1C(=O)NNC(=O)C1CC=CCC1 (stereo not given) | 18.8* | -4.3 | 5.2 | nt | -4.7 | 2.4 | -0.6 | 0.7
COc1cc(/C=C2/C(=O)CNC2=O)ccc1O | -1.2 | 0.3 | 11.1 | 3.3 | -2.8 | 0.7 | nt | nt
CC1CCCCC1NC(=O)COC(=O)c1cccn1C (stereo not given) | 15.4* | -2.3 | 3.1 | nt | -2.3 | -1.4 | -0.5 | -5.0
COc1ccc(CCn2nnnc2CN2CCN(C(=O)c3ccco3)CC2)cc1OC | -2.5 | 6.5 | -6.5 | 12.6 | -3.0 | 2.1 | nt | nt
O=C(Nc1ccn(CCCN2CCN(Cc3ccc(F)cc3)CC2)c(=O)n1)OCc1ccccc1 | -1.4 | 2.4 | -0.1 | nt | -4.6 | 4.3 | nt | nt
CN1CCC(=NNC(=O)CN(c2ccc([N+](=O)[O-])cc2)S(=O)(=O)c2ccccc2)CC1 | 16.8* | -1.4 | 2.9 | nt | -3.7 | 3.0 | -0.7 | -4.6
O=C(CC[C@H]1O[C@@H](n2ccc(=O)[nH]c2=O)[C@H](O)[C@@H]1O)N[C@@H](Cc1ccccc1)C(=O)NCC1CCCCC1 | -1.9 | -2.7 | nt | nt | -15.6 | nt | nt | nt
CCOc1cccc(CN2CCCC(N3CCN(c4cccc(Cl)c4)CC3)C2)c1O (stereo not given) | -4.6 | 3.4 | 0.2 | nt | 3.7 | -6.9 | nt | nt
CCCS(=O)(=O)NC(=O)C1(C)CCN1C(=O)Cc1ccc(-c2ccccc2)cc1 (stereo not given) | 17.5* | 1.3 | nt | nt | 6.3 | nt | -0.2 | 2.7
COc1cc2c(cc1OC)C(C)N(C(=O)Cn1ncc3c1-c1cc(C)ccc1OC3)CC2 (stereo not given) | 1.6 | -1.8 | -7.3 | -10.4 | -6.9 | -9.8 | nt | nt
COc1cccc(C(C)(O)c2nc(-c3ccc(F)cc3OC)cs2)c1 (stereo not given) | 2.6 | -4.2 | nt | nt | -17.8 | nt | nt | nt
CCCC1NC(=O)c2cccnc2-n2c1nc1ccc(Br)cc1c2=O (stereo not given) | 3.8 | 5.3 | 7.9 | nt | 1.3 | -0.8 | nt | nt
CC(=NC1CC1)c1c(-c2ccccc2)[nH]n(-c2nc3ccccc3s2)c1=O | 14.7* | -0.4 | 9.0 | 17.6 | -9.7 | 2.3 | -0.7 | 10.6
COc1ccccc1C(=O)C1CCCN(Cc2ccc3c(c2)OCCO3)C1 (stereo not given) | 32.8* | 1.8 | 1.0 | nt | 15.1 | 5.9 | -0.6 | 15.5*
O=C1NC[C@@H](CCCCN2C[C@H](Cc3ccc(O)cc3)N(CC3CCCCC3)C(=O)C2=O)N(CCC2CCCCC2)C1=O | -2.2 | -3.3 | nt | nt | -4.2 | nt | nt | nt
CCCCN(CC)CCCNC(=O)CC1Oc2ccccc2NC1=O (stereo not given) | 26.7* | 4.4 | 4.7 | -3.2 | -2.2 | -0.1 | -0.6 | 89.7*
COC(=O)[C@H](Cc1ccc(O)cc1)NC(=O)Cn1cnc2c(OCc3ccccc3)ncnc21 | 14.7* | -4.8 | -21.0 | nt | -2.6 | -6.3 | nt | -3.1
O=c1[nH]ccc2c(O)cccc12 | 16.2* | -2.5 | 3.2 | nt | 0.7 | 6.0 | 0.7* | 3.8
CC(C)(C)OC(=O)N[C@@H](Cc1ccccc1)c1nnc(S(=O)(=O)Cc2cccc(F)c2)o1 | nt | nt | 23.6 | 11.3 | nt | nt | nt | nt
COc1cccc(NC(=O)c2ccc(CN3CCN(c4ccccc4)CC3)cc2)c1 | 32.9* | 1.0 | -18.9 | -10.4 | 8.6 | -2.4 | -0.2 | 60.5*
Cc1nc2c(cc1NC(=O)C(C)(C)C)nc(C)n2Cc1ccccc1 | 20.5* | 7.8 | 7.6 | nt | 0.6 | -8.5 | -0.4 | -3.9
COC(=O)Cc1ccc(NC(=S)N2CCN(c3cccc(O)c3)CC2)cc1 | 24.5* | -5.3 | 12.8 | 5.0 | 1.0 | 5.2 | -0.3 | 2.7
O=c1[nH]c(=O)n(C2OC(CO)C(O)C2O)c2c1CCCC2 (stereo not given) | 0.3 | -0.6 | nt | nt | 0.2 | nt | nt | nt
Cc1ccc(C)c(N2CCN(C(C(=O)NC3CCCC3)c3ccco3)CC2)c1 (stereo not given) | -3.7 | 4.7 | nt | nt | 16.9 | nt | nt | nt
SMILES | m5-HT2A agonist | ABHD5 PLIN5 PPI | CRFBP-R2 block | TLR4-MyD88 BLA | NOD2 RIPK2 PPI | TLR9-MyD88 inh | MOR ag counter | m5-HT2A ag conf
OCCNc1ncnc2c1c(-c1ccccc1)c(-c1ccccc1)n2Cc1ccco1 | 14.5* | 12.7 | -31.4 | 8.7 | 9.3 | -8.3 | -0.7 | -2.9
NC(=O)Cc1nc(-c2ccccc2)cs1 | 2.9 | -2.3 | -15.3 | -2.2 | -2.7 | 10.0 | nt | nt
COc1cc(C)c(S(=O)(=O)NCc2ccc3c(c2)OCO3)cc1C | 29.2* | -13.3 | 12.5 | -9.9 | -1.0 | -3.5 | -0.2 | 0.1
COc1ccc(S(=O)(=O)N2CCC(N3CCN(Cc4ccccc4)CC3)CC2)cc1 | 22.1* | 5.4 | -5.6 | -7.8 | -13.5 | 0.7 | -0.7 | 41.5*
CCOC(=O)C1(C)CCCN1C(=O)c1ccc(OC)cc1 (stereo not given) | -1.0 | -1.5 | nt | nt | 4.1 | nt | nt | nt
Cc1cc(C)nc(N/N=C/c2ccccc2OCc2ccc([N+](=O)[O-])cc2)n1 | -3.9 | 1.8 | 13.5 | -6.2 | -15.8 | -2.0 | nt | nt
OC(c1cccc(Cl)c1)c1nc(/C=C/c2ccccc2)cs1 (stereo not given) | 14.8* | 3.6 | nt | nt | 2.0 | nt | -0.1 | -5.0
CCOC(=O)C(NC(=O)C1C(C)N1S(=O)(=O)c1ccc(C)cc1)C(=O)OCC (stereo not given) | 16.4* | -1.2 | 1.9 | nt | -1.5 | -7.9 | -0.5 | -3.2
Cc1cc(NC(=O)c2cc([N+](=O)[O-])ccc2Cl)no1 | 17.2* | -2.8 | -1.9 | nt | 4.9 | -6.7 | -0.3 | -2.2
COC(=O)c1cc(Cl)nc2ccccc12 | 13.8 | 7.3 | 10.5 | -5.0 | 9.4 | 7.7 | nt | nt
Cc1ccccc1OCC(=O)Nc1cccc(S(=O)(=O)NC2=NCCCCC2)c1 | -8.2 | 6.6 | 1.1 | nt | 7.2 | -1.3 | nt | nt
CCOc1ccccc1/C=C\c1nc(O)c([N+](=O)[O-])c(=O)[nH]1 | 3.1 | 3.8 | -2.4 | nt | 5.3 | -24.5 | nt | nt
C=CCn1cnc2c(c1=O)c1nc3ccccc3nc1n2/N=C/c1cc(OC)c(OC)c(OC)c1 | -1.4 | -3.0 | -40.2 | -2.2 | -10.3 | 1.1 | nt | nt
CN1CCN(S(=O)(=O)c2cccc(C(=O)Nc3cc(C(N)=O)cc(C(N)=O)c3)c2)CC1 | 15.6* | 8.3 | 6.9 | nt | -10.6 | -12.1 | -0.3 | -1.3
CC(Oc1ccccc1)C(=O)NNC(=O)c1ccccn1 (stereo not given) | 1.5 | 3.1 | -7.8 | -2.0 | 3.1 | 3.5 | nt | nt
CC1CCN(c2c(NCC3CCC(C(=O)NCc4ccccc4Cl)CC3)c(=O)c2=O)CC1 (stereo not given) | 19.2* | -6.7 | 20.7 | -8.9 | 4.2 | 6.3 | -0.5 | -4.3

Bioassay records (PubChem)
